# This is a sample that favours compounds with a hit; in the whole collection about 19% have one here.
# TDP1 cell noCPT – qHTS for Inhibitors of human tyrosyl-DNA phosphodiesterase 1 (TDP1): qHTS in cells in absence of CPT | DT40 Tdp1-/- hTDP1 cells, no CPT, ATP luminescence, 48 h | Potency, µM (highest dose often 46.2 µM), inactives show at the highest dose activity change, negative = growth inhibition, hits mostly inhibitors | 420,000 compounds, 15% hits | AID 686978, 2013; further: potency means the concentration at half of the fitted maximal effect; on the % scale 0 is the no-effect control and ±100 the full control effect; nearly all actives have a fitted effect of over 55% in size
#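 Growth of hTDP1-complemented DT40 Tdp1-knockout cells is measured by ATP luminescence after at least 48 hr compound exposure at 37 °C, with DMSO substituting for the 20 nM CPT used in the parallel screen.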
# MCF10A rereplic – inducers of DNA re-replication in MCF 10A breast cells; 350,000 compounds, 2.9% hits; MCF 10A DNA re-replication, Hoechst nuclear intensity, 48 h; Potency, µM (top dose mostly 46.1 µM), for inactives: at the highest dose activity, positive = re-replication, usual class: activators; AID 624296; further: potency means the concentration at half of the fitted maximal effect; % of control where 0% means no effect; nearly all actives have a fitted effect of over 50% in size
# DT40 TDP1 CPT – DT40-hTDP1 cell growth loss with CPT. 420,000 compounds, 12% hits. chicken DT40 Tdp1-/-;hTDP1 cells + 20 nM CPT, ATP luminescence, 48 h. AID 686979. Potency, µM (top dose mostly 46.2 µM), for inactives: at the top dose activity change, negative = growth inhibition, most hits filed as inhibitors; further: potency means the concentration at half of the fitted maximal effect; on the % scale 0 is the no-effect control and ±100 the full control effect; nearly all actives have a fitted effect of over 55% in size
#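 Chicken DT40 Tdp1-/- cells stably complemented with human TDP1 were seeded at 400 cells/well in medium containing 20 nM camptothecin, exposed to pin-transferred compounds, and grown at 37 °C for at least 48 hr. Viability was read as ATP luminescence.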
# Chronic BCR inh – inhibitors of chronic active B-cell receptor signaling. 340,000 compounds, 0.05% hits. Potency, µM (titrated, usually from 46.1 µM), inactives show at the highest dose activity change, negative = inhibition, hits mostly inhibitors. ABC-DLBCL IkBa-CBG/CBR reporter, luminescence ratio, 4 h. AID 493014; active means well fitted inhibition curve with a large enough effect in the signal ratio, with a control signal flat, not every such curve was filed as active; inconclusive means small, poorly fitted or top-dose-only effect, or effect the other way, or a change in a side signal; the % refers to the signal ratio;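 further: potency means the concentration at half of the fitted maximal effect; plate controls were basal doxycycline-induced cells for no effect and cells given 10 µM MG132 for full effect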
#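 Compounds up to 46 uM were incubated four hours with TMD8 cells whose green CBG68 luciferase is fused to IkappaBalpha; red CBR luminescence normalised the signal, and concentration-effect curves were fitted to fusion, red and ratio data.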
# SW480 rereplic – DNA re-replication induction in SW480 cells; Potency, µM (titrated, usually from 46.1 µM), for inactives: at the top dose re-replication activation, actives largely listed as activators; 340,000 compounds, 1.8% hits; SW480 DNA re-replication, Hoechst DNA content imaging, 48 h; further: potency means the concentration at half of the fitted maximal effect; % of control where 0% means no effect; nearly all actives have a fitted effect of over 55% in size
#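 Per well, 250 cells were exposed to pinned compound for 48 hr. Nuclear DNA was visualised with Hoechst (40 min, 37 C) and total object intensity recorded by fluorescence scanning.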
# IL1B secr inh – blocks inflammasome-driven IL-1 beta release. THP-1 LPS/ATP IL-1B secretion, AlphaLISA, 16 h; stronger effect = lower value. activity change, % at 57.5 µM. 360,000 compounds, 4.7% hits. AID 743279; in the data active means activity change below about -50%; inconclusive means mostly about -30% to -49%; further: on the % scale 0 is the no-effect control and ±100 the full control effect
#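 THP-1 cells pretreated 1 hr with compounds (up to 57.5 uM final), then stimulated with LPS (250 ng/mL final) plus ATP (1.25 mM final); secreted IL-1B measured by AlphaLISA after 16 hr, decreased signal indicating inhibition.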
# An asterisk follows results filed as active; ? = inconclusive; nt = no result shown; [ ] = remark or other dose. Unless noted, the call rests on the fitted dose curve; in most records, active means well fitted curve in the direction sought with a large enough effect; inconclusive means small, poorly fitted or top-dose-only effect, or another doubt; inactive means no such curve, though single readings can be large; an effect the other way counts as inactive or inconclusive.
SMILES,TDP1 cell noCPT,MCF10A rereplic,DT40 TDP1 CPT,Chronic BCR inh,SW480 rereplic,IL1B secr inh
CCCCc1ccccc1NC(=S)NC1CCCC1,18.4µM*,11.4%,?,7.5%,?,-7.3
Clc1ccc2nc(-c3ccccc3)[nH]c2c1,26.6µM*,nt,29.9µM*,nt,nt,nt
O=C1CCCN1CCCNc1nc(NCc2cccs2)nc2ccsc12,16.4µM*,nt,20.6µM*,nt,nt,-84.3*
O=C(c1ccccc1F)N(Cc1cc2cc3c(cc2nc1N1CCOCC1)CCC3)CC1CCCO1 (configuration not stated),?,nt,-10.4%[9.04 µM],nt,nt,nt
Cc1ccc(NC2=C(CC(=O)O)C(c3ccc(F)cc3)N(c3ccc(C)cc3)C2=O)cc1 (configuration not stated),?,nt,-22.2%,nt,nt,nt
Cc1ccc(-c2nc3ccccc3s2)cc1NC(=S)NC(=O)c1cccc2ccccc12,?,1.2%,?,?,-5.4%,0.0
O=C(CC1C[C@H](C(=O)N2CCOCC2)[C@@]2(CCC3CCCC3)c3[nH]c4ccccc4c3CCN2C1=O)NCc1cccc(C(F)(F)F)c1 (some centres not stated),?,3.9%,23.1µM*,nt,-3.0%[9.22 µM],2.8
COc1cccc(C(=O)N2CCN(C3CCN(Cc4ccccc4)CC3)CC2)c1OC,-7.3%,-2.0%,-13.8%,0.3%,-15.8%,-5.1
Cc1sc2nc(CSCC(=O)NC3(C#N)CCCCC3)[nH]c(=O)c2c1C,?,5.5%,?,1.2%,4.6%,-4.0
COc1cc2[nH]c(=O)n3nc(-c4ccccc4)nc3c2cc1OC,20.6µM*,-1.2%,23.1µM*,24.2%,-0.8%,9.2
CCCCNC(=O)C[C@@H]1C[C@@]2(C(=O)OCC)CCCC=C2N(Cc2ccco2)C1=O,?,nt,?,nt,nt,0.0
CC[C@]12c3[nH]c4ccccc4c3CCN1C(=O)C(CC(=O)NCc1ccco1)C[C@@H]2C(=O)N1CCN(C(=O)c2ccco2)CC1 (some centres not stated),-16.3%,1.2%,-16.0%,-1.0%,12.7%,22.8
COc1cc([N+](=O)[O-])ccc1NC(=O)CSc1n[nH]c(C(C)C)n1,2.1%,-6.2%,6.2%,3.1%,-17.1%,4.2
O=C(NCc1nc2ccccc2[nH]1)C1=C[C@@H](c2ccc(C(F)(F)F)cc2)C[C@@H](OCc2ccc(CO)cc2)O1,18.4µM*,?,?,nt,3.1%,-11.6
CCOC(=O)c1c(NC(=O)CSc2n[nH]c(N)n2)sc(CC)c1C,-2.1%,-1.5%,-18.2%,1.3%,-4.3%,-92.2*
CCOc1ccc(C(CC(=O)O)NC(=O)Cc2ccc(Cl)cc2)cc1 (configuration not stated),4.4%,-13.5%,16.1%,-0.5%,-2.3%,14.9
CCS(=O)(=O)n1nc(-c2ccc(C)cc2)nc1N,-17.6%,-2.0%,-10.7%,?,-3.2%[9.22 µM],?
CC(C)c1ccc(CN(Cc2ccco2)c2cnc(S(C)(=O)=O)nc2C(=O)Nc2ccc(F)cc2)cc1,20.6µM*,nt,?,nt,nt,nt
C=C(C)COc1ccc(-c2[nH]ncc2-c2ccc(OC)cc2)c(O)c1,?,?,?,5.4%,12.8%,-7.0
COc1ccccc1-c1noc(CCCC(=O)Nc2cccc(C(F)(F)F)c2)n1,18.4µM*,nt,?,-4.5%,nt,nt
CCOC(=O)c1c(-c2ccccc2)csc1NC(=O)CCN1C(=O)c2ccccc2C1=O,?,28.3%,2.2%,11.5%,7.1%,0.0
COc1cc(NC(=O)CN2C(=O)CSc3ccc(S(=O)(=O)N4CCCC4)cc32)cc(OC)c1,?,-1.8%,?,-1.0%,-4.0%,-13.1
Cc1ccc(Oc2nc3ccccn3c(=O)c2/C=C(\C#N)C(=O)NC2CCS(=O)(=O)C2)c(C)c1 (configuration not stated),?,0.6%,?,?,-0.2%,14.3
CC1CCCC(NC(=O)c2cccc(S(=O)(=O)N3CCCCC3)c2)C1C (configuration not stated),?,7.2%,20.6µM*,3.1%,25.5%,-22.8
Cc1[nH]n(-c2ccc([N+](=O)[O-])cc2)c(=O)c1C=NCCN1CCN(C(=O)c2ccc(Br)cc2)CC1,14.6µM*,14.4%,18.4µM*,?,1.4%,?
SMILES,TDP1 cell noCPT,MCF10A rereplic,DT40 TDP1 CPT,Chronic BCR inh,SW480 rereplic,IL1B secr inh
COc1ccccc1Cn1c(=S)[nH]c2ccc(F)cc2c1=O,-17.2%,2.2%,-13.0%,0.7%,-2.1%,-73.2*
Cc1nn(CC(=O)Nc2cccc(C(F)(F)F)c2)c(=O)c2nn(-c3ccccc3)c(C)c12,-2.9%,nt,-1.9%,nt,nt,nt
O=C1NCCN1CCNc1nc(NCc2ccccc2)nc2ccsc12,?,nt,?,nt,nt,5.6
Cn1cnnc1SCc1ccc(C(=O)N=Nc2c(O)n(Cc3ccc(Cl)cc3)c3ccccc23)cc1,10.3µM*,?,20.6µM*,-0.1%,?,?
N#Cc1ccccc1NC(=O)C(=O)NCC(c1ccc2c(c1)OCO2)N1CCOCC1 (configuration not stated),-17.8%,nt,-1.9%,nt,nt,nt
COC(=O)c1ccsc1NC(=O)CN1CCN(Cc2ccc3c(c2)OCO3)CC1,?,24.1%,?,-2.4%,0.1%,-4.0
Cc1ccc2c(c1)N(C(=O)CCC(=O)N1CCOCC1)CC(C)O2 (configuration not stated),-5.5%,-4.8%,-0.9%,0.1%,-17.9%,2.8
Cc1nc(Cc2nnc(SCC(=O)N3CC(=O)Nc4ccccc43)o2)cs1,-19.6%,-0.4%,-0.1%,-2.5%,0.1%,16.2
C=CCSc1nnc(NC(=O)CCNC(=O)c2ccccc2Cl)s1,-15.3%,nt,-5.9%,nt,nt,8.0
CCc1cccc(NC(=O)Cn2nc3c4cc(F)ccc4n(Cc4cccc(C)c4)cc-3c2=O)c1,-6.1%,nt,-3.6%,nt,nt,nt
O=C(c1ccco1)N1CCN(CCCCOc2cccc3ccccc23)CC1,?,18.2%,18.4µM*,-9.0%,?,0.0
Cc1ccc(NC(=O)COC(=O)CCC2CCCC2)cc1S(=O)(=O)N1CCOCC1,-27.9%,-1.4%,-5.8%,-1.8%,-1.1%,-7.6
O=C(CN1C(=O)C2C3C=CC(C3)C2C1=O)OCC(=O)c1ccc(Cl)c([N+](=O)[O-])c1 (configuration not stated),?,?,20.6µM*,nt,?,-78.4*
COc1cc(/C=N\NC(=O)Cn2nnc3ccccc32)cc(OC)c1OC,-4.9%,1.6%,-29.8%,1.3%,-4.3%,-3.8
O=C(NCc1ccccc1)c1cccc(COc2cc(Cl)ccc2Cl)c1,?,27.4%,-10.0%,?,?,-8.9
COc1ccc(CCNc2ncnc3cc(OC)c(OC)cc23)cc1OC,6.51µM*,10.0%,3.66µM*,?,?,-73.1*
Cn1cnnc1Sc1ccc(C(=O)OCC(=O)Nc2ccccc2)cc1[N+](=O)[O-],11.8%,6.4%,-28.6%,6.1%,1.9%,-2.6
C=CCc1ccccc1OCc1nc2ccccc2n1CC,23.1µM*,nt,?,nt,nt,nt
COc1ccc([C@H]2CC(=O)C=C(c3cccc4c3Oc3ccccc3S4)C2)cc1OC,13µM*,?,16.4µM*,?,0.8%,-4.9
COc1ccccc1N1CCN(C(=O)c2c(-c3ccccc3Cl)noc2C)CC1,20.6µM*,17.0%,?,-4.9%,?,-13.7
